The source of these data is PubChem BioAssay (Tox21).

Records with an inconclusive call do not appear. Unmarked numbers belong to inactive results. Activity calls are given as the source filed them. The call rests on the fitted dose curve; in most records, active means well fitted activation curve with a large enough effect in the signal ratio in the repeat runs (not every such curve was filed as active); inconclusive means weak or mixed curves, or effect the other way; inactive means no such curve, though single readings can be large or run the other way; the % refers to the signal ratio.
On the % scale 0 is the no-effect control and ±100 the full control effect; potency means the concentration at half of the fitted maximal effect.

Sequence of Glucocorticoid receptor (Homo sapiens) (P04150 whole entry, looked up): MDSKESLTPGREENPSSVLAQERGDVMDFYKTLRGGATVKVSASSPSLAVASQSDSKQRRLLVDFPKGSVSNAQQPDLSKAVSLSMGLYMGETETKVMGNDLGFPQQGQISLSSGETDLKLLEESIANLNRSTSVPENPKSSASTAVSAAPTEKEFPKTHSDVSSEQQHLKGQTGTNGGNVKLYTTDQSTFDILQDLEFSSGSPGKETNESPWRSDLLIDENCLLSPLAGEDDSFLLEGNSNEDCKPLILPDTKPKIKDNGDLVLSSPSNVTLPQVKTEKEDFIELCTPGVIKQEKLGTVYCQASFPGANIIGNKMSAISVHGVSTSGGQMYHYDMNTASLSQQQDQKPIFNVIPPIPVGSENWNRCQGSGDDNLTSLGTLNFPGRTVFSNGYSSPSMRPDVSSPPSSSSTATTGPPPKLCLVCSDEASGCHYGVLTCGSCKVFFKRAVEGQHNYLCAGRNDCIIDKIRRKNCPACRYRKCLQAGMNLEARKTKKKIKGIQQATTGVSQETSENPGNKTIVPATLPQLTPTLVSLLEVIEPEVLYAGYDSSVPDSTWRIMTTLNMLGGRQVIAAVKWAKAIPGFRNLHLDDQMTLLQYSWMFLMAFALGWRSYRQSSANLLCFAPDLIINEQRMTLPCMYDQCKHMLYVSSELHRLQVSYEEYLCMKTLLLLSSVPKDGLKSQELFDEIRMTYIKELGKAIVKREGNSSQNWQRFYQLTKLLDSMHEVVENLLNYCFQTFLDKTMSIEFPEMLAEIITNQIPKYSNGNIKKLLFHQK

In this experiment the target is Glucocorticoid receptor (Homo sapiens) (UniProt P04150). Nature of the experiment: qHTS assay to identify small molecule agonists of the glucocorticoid receptor (GR) signaling pathway (AID 720691). To be noted: GR-bla HeLa, beta-lactamase reporter ratio, 18 h; series mostly up to 62.4 µM; activation: at the top concentration. The text has this:
U.S. Tox21 Program National Center for Advancing Translational Sciences [NCATS] NIH Chemical Genomics Center [NCGC] U.S. Environmental Protection Agency [EPA] National Institutes of Environmental Health Sciences [NIEHS] National Toxicology Program [NTP] U.S. Food and Drug Administration [FDA] Tox21 Assay Overview: The Glucocorticoid receptor (GR) is one of the members of the nuclear receptor family of ligand-dependent transcription factors. GR plays a critical role in carbohydrate, protein and lipid metabolisms and programmed cell death. CellSensor GR-bla HeLa cell line (Invitrogen) contains a beta-lactamase reporter gene under the control of the glucocorticoid response element stably integrated into HeLa cells, a cervical cancer cell line that expresses glucocorticoid receptor. The activation of the reporter gene under culture conditions can be detected by fluorescence intensity. This cell line has been used to screen the Tox21 10K compound library and to identify the compounds that activate the GR signaling.
Tox21 Assay Protocol Summary: The GR-bla HeLa cells were dispensed at 1500 cells/6 ul/well in 1536-well black wall/clear bottom plates using a Multidrop Combi (ThermoFisher Scientific, Waltham, MA) dispenser. After the assay plates were incubated at a 37 C/5% CO2 incubator for 4 hours, 23 nL of compounds dissolved in DMSO, positive controls or DMSO only was transferred to the assay plate by a pintool station (Kalypsys, San Diego, CA). The plates were incubated at 37 C for 18 hours. After 1 uL of LiveBLAzerTM B/G FRET substrate was added using a Flying Reagent Dispenser (Aurora Discovery, San Diego, CA), the plates were incubated at room temperature for 2 hours, and fluorescence intensity was measured by an Envision plate reader (PerkinElmer, Shelton, CT).
Turning to `c1ccc(OCC2CO2)cc1` (stereo not given), the “activation” value is 2.87% [at 79.2 µM]. Same read-out and setting: under `N#C/C=C/C#N` stands -0.554% [at 79.2 µM]; under `CC1(C)[C@H](C(=O)O[C@H](C#N)c2cccc(Oc3ccccc3)c2)[C@@H]1/C=C(\Cl)C(F)(F)F`, 10%.

Turning to `CCOCn1c(-c2ccc(Cl)cc2)c(C#N)c(Br)c1C(F)(F)F`, the “activation” value is 11.9%. The same measure, in the same setting: under `O=[N+]([O-])c1ccc(Oc2ccc(C(F)(F)F)cc2[N+](=O)[O-])cc1` stands -6.59%. For the compound `O=[N+]([O-])O.O=[N+]([O-])O.[Cd]`, the Potency was 389 nM (active). On to `N#CCCSCCC#N`, for which the “activation” value is 1.03%.

Regarding `CC(=O)/C=C/c1ccc2c(c1)OCO2`, the “activation” value was -6.31% [at 79.2 µM]. The same measure, in the same setting: under `CCN` stands 2.1% [at 79.2 µM]; under `FC(F)(F)c1cccc(C2=CCN(CCc3ccc4ccccc4c3)CC2)c1`, -1.34%. With `CCCCCCCCCCCCCCCCCCn1cc[n+](C)c1`, the “activation” value is -11.3%. Take `Nc1ccc(Sc2ccc(N)cc2)cc1`: the “activation” value is -11.7%. On to `CC(C)CC(C)N` (stereo not given), for which the “activation” value was -2.3%. Still for that read-out and setting: the same measure for `Fc1cccc(Cl)c1CCl`: 3.02%. Consider `C[C@]12CC[C@H]3[C@@H](CCC4=CC(=O)CC[C@@]43C)[C@@H]1CC[C@@H]2O`, for which the “activation” value was -14%. Regarding `FC(Cl)(Cl)Cl`, the “activation” value is 0.642%. Same read-out and setting: the same measure for `CC(=O)C(Cl)(Cl)Cl`: -0.856%. On the same count and under the same terms, under `CCC(C)c1cc([N+](=O)[O-])cc([N+](=O)[O-])c1OC(=O)C=C(C)C` (stereo not given) stands 2.87%; under `CCCSP(=O)(OCC)SCCC`, 24.4% [at 79.2 µM]. Same read-out and setting: under `CCCCCCCCCCCCCN1CC(C)OC(C)C1` (stereo not given) stands 2.08%; under `COc1ccc(/C(=C/C(=O)N2CCOCC2)c2ccc(Cl)cc2)cc1OC`, -3.53%.

Take `CSCCCN=C=S`: the “activation” value is -0.318%.

With `BrC(Br)Br`, the “activation” value is 0.288%. In the case of `NNC(=O)c1ccccc1`, the “activation” value was -3.13% [at 79.2 µM]. Still for that read-out and setting: the same measure for `BrCBr`: -3.37% [at 79.2 µM]; for `Cc1cc(C(F)(C(F)(F)F)C(F)(F)F)ccc1NC(=O)c1cccc(I)c1C(=O)NC(C)(C)CS(C)(=O)=O`: 5.52%; for `CCCCCCCCCBr`: 3.02% [at 79.2 µM]. On the same count and under the same terms, the same measure for `Nc1ccccc1C(=O)OC/C=C/c1ccccc1`: 4.12%; for `CS(=O)(=O)c1ccc(C(=O)C2C(=O)CCCC2=O)c([N+](=O)[O-])c1`: -8.6% [at 79.2 µM]; for `O=c1ssc(Cl)c1Cl`: -2.18%.

Take `Oc1c(Br)c(Br)c(Br)c(Br)c1Br`: the “activation” value was -5.98% [at 79.2 µM]. On the same count and under the same terms, under `N#CNC#N` stands -5.2% [at 79.2 µM]; under `ClCc1ccc(Cl)cc1Cl`, -0.119%; under `CCOC(=O)OC1=C(c2cc(C)ccc2C)C(=O)NC12CCC(OC)CC2` (stereo not given), -8.76%. On the same count and under the same terms, under `COc1cccc(C(=O)CCN[C@@H](C)[C@H](O)c2ccccc2)c1` stands -10.8%. The same measure, in the same setting: under `CC(C)Oc1cccc(NC(=O)c2ccccc2C(F)(F)F)c1` stands -10.5%.

Consider `c1ccc(Nc2ccc3ccccc3c2)cc1`, for which the Potency result was “inactive”. For `CC(=O)O[C@H]1CC[C@@]2(C)C(=CC[C@@H]3[C@@H]2CC[C@]2(C)C(=O)CC[C@@H]32)C1`, the Potency entry was “inactive”. Take `CN(C)CCc1c[nH]c2cccc(O)c12`: the “activation” value was -2.8%.

For `C[C@@H]1O[C@@H](O[C@H]2C[C@@H](O)[C@]3(CO)[C@H]4[C@H](O)C[C@]5(C)[C@@H](C6=CC(=O)OC6)CC[C@]5(O)[C@@H]4CC[C@]3(O)C2)[C@H](O)[C@H](O)[C@H]1O`, the Potency entry is “inactive”.
